Data as given in the supplement of paper PMC12350171.
Structures can show the parent of a compound that is named as a salt.

system: P. vulgatus WT; experiment: growth AUC normalised to DMSO control (median) (fraction of control); higher = less growth inhibition, active = hit call of the paper; conditions: 20 µM
Summary of the method: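 Anaerobic growth was tracked hourly at OD578 for 24 h in 96-well plates of mGAM seeded at OD578 0.01 with each approved-drug library compound at 20 μM and 1% DMSO. Strains had first been passaged twice overnight without oxygen. Three biological replicates were run. The reported median is the area under the curve, calculated by the trapezoidal rule on curves truncated at entry into stationary phase and normalised to vehicle wells on the same plate.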
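Also: active when median AUC fell below 0.1.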

SMILES | growth AUC normalised to DMSO control
C[N+](C)(C)CCOC(N)=O [Carbachol chloride] | 1.05 (inactive)
COCCOC(=O)C1=C(C)NC(C)=C(C(=O)OC/C=C/c2ccccc2)C1c1cccc([N+](=O)[O-])c1 (stereo not drawn) [Cilnidipine] | 0.98 (inactive)
CCc1cc(C(N)=S)ccn1 [Ethionamide] | 0.986 (inactive)
CCOC(=O)n1ccn(C)c1=S [Carbimazole] | 1.01 (inactive)
CN(C)CCC[C@@]1(c2ccc(F)cc2)OCc2cc(C#N)ccc21 [Escitalopram oxalate] | 1 (inactive)
COc1ccc2[nH]c([S+]([O-])Cc3ncc(C)c(OC)c3C)nc2n1 (stereo not drawn) [Tenatoprazole] | 1.06 (inactive)
CC1CCc2cc(F)cc3c(=O)c(C(=O)O)cn1c23 (stereo not drawn) [Flumequine] | 0.647 (inactive)
CCn1cc(C(=O)O)c(=O)c2cc(F)c(N3CCNCC3)cc21 [Norfloxacin] | 0.865 (inactive)
Nc1ccc(S(=O)(=O)c2ccc(N)cc2)cc1 [Dapsone] | 1 (inactive)
CC(C)(C)NCC(O)COc1cccc2c1CC(O)C(O)C2 (stereo not drawn) [Nadolol] | 1.01 (inactive)
COc1c2occc2c(OC)c2c(=O)cc(C)oc12 [Khellin] | 1.02 (inactive)
COc1cc(C(=O)NS(=O)(=O)c2ccccc2C)ccc1Cc1cn(C)c2ccc(NC(=O)OC3CCCC3)cc12 [Zafirlukast] | 0.891 (inactive)
NS(=O)(=O)c1cc2c(cc1Cl)NCNS2(=O)=O [Hydrochlorothiazide] | 0.997 (inactive)
CC(=O)O[C@H]1C[C@@H]2CC[C@@H]3[C@H](CC[C@@]4(C)[C@H]3C[C@H]([N+]3(C)CCCCC3)[C@@H]4OC(C)=O)[C@@]2(C)C[C@@H]1N1CCCCC1 [Vecuronium bromide] | 0.998 (inactive)
CC(=O)OCC(=O)[C@@]1(O)CC[C@H]2[C@@H]3CCC4=CC(=O)CC[C@]4(C)[C@@]3(F)[C@@H](O)C[C@@]21C [Fludrocortisone acetate] | 1.04 (inactive)
CC1(C)S[C@@H]2[C@H](NC(=O)[C@H](NC(=O)N3CCNC3=O)c3ccccc3)C(=O)N2[C@H]1C(=O)O [Azlocillin sodium salt] | 0.0107 (active)
C[C@@](Cc1ccc(O)c(O)c1)(NN)C(=O)O [Carbidopa] | 0.993 (inactive)
C[C@H]1O[C@H](O[C@H]2[C@H](O)[C@@H](O)[C@@H](O[C@@H]([C@H](O)[C@@H](O)C=O)[C@H](O)CO)O[C@@H]2CO)[C@H](O)[C@@H](O)[C@@H]1N[C@H]1C=C(CO)[C@@H](O)[C@H](O)[C@H]1O [Acarbose] | 0.884 (inactive)
O=C(O)CCC(=O)c1ccc(-c2ccccc2)cc1 [Fenbufen] | 0.994 (inactive)
CN1CCC[C@@H]1CCO[C@](C)(c1ccccc1)c1ccc(Cl)cc1 [Clemastine fumarate] | 0.947 (inactive)
CN(C)CCOC(C)(c1ccccc1)c1ccccn1 (stereo not drawn) [Doxylamine succinate] | 0.993 (inactive)
CC(=O)N(O)CCCCCNC(=O)CCC(=O)N(O)CCCCCNC(=O)CCC(=O)N(O)CCCCCN [Deferoxamine mesylate] | 1.07 (inactive)
C[C@]12CCC(=O)C=C1CC[C@@H]1[C@@H]2[C@@H](O)C[C@@]2(C)[C@H]1CC[C@]2(O)C(=O)CO [Hydrocortisone] | 0.994 (inactive)
CN(C)CC/C=C1\c2ccccc2CSc2ccccc21 [Dosulepin hydrochloride] | 1.02 (inactive)
CN1CCN(CCCN2c3ccccc3Sc3ccc(S(=O)(=O)N(C)C)cc32)CC1 [Thioproperazine dimesylate] | 1.01 (inactive)
CO[C@H]1C[C@H](O[C@H]2[C@H](C)[C@@H](O[C@@H]3O[C@H](C)C[C@H](N(C)C)[C@H]3OC(C)=O)[C@@H](C)C[C@@]3(CO3)C(=O)[C@H](C)[C@@H](OC(C)=O)[C@@H](C)[C@@H](C)OC(=O)[C@@H]2C)O[C@@H](C)[C@@H]1OC(C)=O [Troleandomycin] | 0.00916 (active)
Cc1cnc(C(=O)O)c[n+]1[O-] [Acipimox] | 0.994 (inactive)
COc1ccc(-c2cc(=O)c3c(O)cc(O[C@@H]4O[C@H](CO[C@@H]5O[C@@H](C)[C@H](O)[C@@H](O)[C@H]5O)[C@@H](O)[C@H](O)[C@H]4O)cc3o2)cc1O [Diosmin] | 0.991 (inactive)
